# This is part of a sample that, as a whole, favours compounds with a hit. Of some 83,000 tested, about 20% had one in any assay.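 The endpoint reported here, percent growth, reads 100 for growth as untreated, 0 for no net growth and -100 for all cells dead.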 Unmarked numbers belong to inactive results. Activity calls are given as the source filed them. Rule for the calls: active = growth percent below 10; inactive = the rest.
# Tested on: MDA-MB-468 breast
# Test: NCI-60 one-dose screen, 48 h (100 = growth as untreated, 0 = no growth, -100 = all killed)
# Conditions: 10 µM unless noted
row,Structure (SMILES),growth
1,COc1cc(OC)cc(C(=O)Nc2sc3c(c2C(N)=O)CCC(=O)C3)c1,37.1%
2,Oc1[nH]c2ccc(Cl)cc2c1/C=c1/ccc2c(c1)N=C(c1cc(F)cc(F)c1)N=2,53%
3,CN1CCN(Cc2ccc(NC(=O)c3[nH]ncc3Nc3cc(OC4CCCC4)ncn3)cc2)CC1,16.1%
4,CN(C)c1ccc(C2Nc3ccccc3-n3cccc32)cc1 (stereo not given),-50.4% (active)
5,O=C1/C=C/[C@@H](O)[C@@H]2C[C@@H](O)C[C@H]2/C=C/CCC[C@H](CCOCc2ccccc2)O1,-41.9% (active)
6,COc1cc(C(C)c2ccc3c(ccn3C)c2)cc(OC)c1OC (stereo not given),51.9%
7,COC(=O)Nc1nc2ccc(C(=O)c3cccs3)cc2[nH]1,5.96% (active)
8,COc1cc(/C=C\c2cc(OC)c(OC)c(OC)c2)cc(NC(=O)/C=C/c2cc(OC)c(OC)c(OC)c2)c1OC,36%
9,O=C(Nc1cccc(-n2ccc3c(NC(=O)c4ccccc4)ncnc32)c1)Nc1ccc(Cl)c(C(F)(F)F)c1,-2.39% (active)
10,Cc1cccc(NC(=O)c2sc3nc4c(cc3c2N)CCCC4)c1,24.7%
11,C=C1C(=O)O[C@H]2[C@H]1CC/C(COC(=O)NCc1ccc(OC)cc1)=C\CC[C@@]1(C)O[C@@H]21,27.7%
12,O=C1[C@@H]2Cc3c([nH]c4ccccc34)[C@@H](c3ccc(Cl)cc3)N2C(=O)CN1C1CCN(Cc2c(F)cccc2F)CC1,40.3%
13,O=C(CN1CCN(c2cc3c(cc2F)c(=O)c(C(=O)N/N=C/c2ccccc2)cn3C2CC2)CC1)N/N=C\c1ccccc1,85.4%
14,COc1ccc(/C=N/NC(=O)CN2CCN(c3cc4c(cc3F)c(=O)c(C(=O)O)cn4C3CC3)CC2)cc1O,101%
15,Oc1ccc2ccccc2c1/C=N\Nc1ccccn1,-19.3% (active)
16,O=C(CN1CCCCCC1)Nc1nc2ccc(NCc3ccc(Cl)cc3)cc2s1,85.2%
17,Brc1ccc(Nc2nc3ccccc3nc2Nc2ccc(Br)cc2)cc1,-48.6% (active)
18,CC1=NN(c2ccc(S(=O)(=O)O)cc2)C(=O)C1N=Nc1ccc(-c2ccc(N=Nc3ccc(OS(=O)(=O)c4ccc(C)cc4)cc3)c(S(=O)(=O)O)c2)cc1 (stereo not given),86.8%
19,O=C(NNC(=S)Nc1ccccc1)c1ccccn1,51.2%
20,Oc1ccc(CCC2CCNc3ccccc32)cc1 (stereo not given),46.8%

row,Structure (SMILES),growth
1,NS(=O)(=O)c1ccc(CCn2c(SCC(=O)c3ccc(Cl)cc3)nc3ccccc3c2=O)cc1,105%
2,Nc1cccc(-c2nc3sccn3c2-c2ccnc(NCCCNS(=O)(=O)c3ccc(C(F)(F)F)cc3)n2)c1,0.59% (active)
3,O=[n+]1c2ccccc2n([O-])c2cc(Cl)ccc21,-15.4% (active)
4,CC(=O)Nc1cc(F)cc(C(F)(F)F)c1Cl,86.3%
5,CCc1ccc(CNc2ccc(N3CCOCC3)c(C(=O)O)c2)cc1,101%
6,C=CC(CC(c1ccccc1)(c1ccccc1)c1ccccc1)N(CC)CC (stereo not given),30.5%
7,COc1cccc(-c2nc(-c3ccc(NC(=O)c4ccccc4)cc3)[nH]c2-c2ccnc(Br)c2)c1,28.8%
8,COc1ccc(-c2cc(-c3cc4ccccc4oc3=O)n(-c3ccccc3)n2)cc1,87.3%
9,C/C=C(/C(=C/C)c1ccc(O)cc1)c1ccc(O)cc1,-15.5% (active)
10,CCCCCc1c(C)[nH]c(/C=c2\[nH]/c(=C3/C=c4ccccc4=N3)cc2OC)c1C,-63.8% (active)
11,Cc1cc2c(c(=O)o1)C(c1ccc(OC(=O)N3CCOCC3)cc1)C(C#N)=C(N)O2 (stereo not given),119%
12,Cc1ccc(S(=O)(=O)OC2COCOC2C(OS(=O)(=O)c2ccc(C)cc2)C2OCOCC2OS(=O)(=O)c2ccc(C)cc2)cc1 (stereo not given),108%
13,Nc1nc2c(c3ncccc13)C(c1ccccc1)Cc1ncccc1-2 (stereo not given),55.8%
14,Cc1ccc(OC(=O)c2ccc(Cl)cc2)cc1,105%
15,CCNC(=O)OCCc1c2ccccc2nc2ccccc12,108%
16,C=CC(=O)NC(=O)Nc1ccccc1Cl,30.4%
17,O=C(Nc1ccc(Oc2cccc(Cl)c2)c(Cl)c1)c1cccnn1,63.3%
18,CC(C)CCNCC(C)(C)O,112%
19,O=c1ccn(C2CC(O)C(O)C(CO)O2)c(=O)[nH]1 (stereo not given),149%
20,O=C1/C(=C/c2ccc(Cl)cc2Cl)CN(S(=O)(=O)c2ccccc2)C/C1=C\c1ccc(Cl)cc1Cl,-24.5% (active)
